Reference: PubChem BioAssay
Activity calls are given as the source filed them. Unless noted, no rule for the calls is given here.

How the values were obtained:
[1] = A549 cell viability effects, profiling panel, calcein-AM fluorescence, 48 h, basal (AID 1162); conditions: higher = more signal; also: test concentration not given here
[2] = adipocyte viability effects, profiling panel, cell-based, 3T3-L1 adipocytes, calcein-AM fluorescence, 48 h, basal (AID 1163); conditions: 3T3-L1 adipocytes viability, higher = more signal; also: test concentration not given here
[3] = HepG2 cell viability effects, profiling panel, calcein-AM fluorescence, 48 h, basal (AID 1164); conditions: higher = more signal; also: test concentration not given here
[4] = MM1S cell viability effects, profiling panel, calcein-AM fluorescence, 48 h, basal (AID 1165); conditions: higher = more signal;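 also: viability of MM1S multiple myeloma cells under basal unstimulated conditions; test concentration not given here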
[5] = basal RPMI8226 viability, no added stimulus, profiling panel, cell-based, calcein-AM fluorescence, 48 h, PK04 Diversity Set (AID 1166); conditions: RPMI8226 myeloma viability, higher = more signal;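 also: cells grown under basal conditions without added stimulus; test concentration not given here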
[6] = basal HepG2 mitochondrial membrane potential changes, profiling panel, cell-based, JC-1 fluorescence, 24 h, 100 nL compound (AID 1167); conditions: higher = more signal; also: test concentration not given here
[7] = basal 3T3-L1 adipocyte mitochondrial potential changes, profiling panel, cell-based, JC-1 fluorescence, 3T3-L1 adipocytes, 24 h, 100 nL compound (AID 1168); conditions: JC-1 mitochondrial fluorescence, higher = more signal, called active from +8 up or from −8 down; also: test concentration not given here
[8] = basal RPMI8226 mitochondrial membrane potential changes, profiling panel, cell-based, JC-1 fluorescence, 24 h, 100 nL compound (AID 1169); conditions: RPMI8226 myeloma, JC-1 mitochondrial potential fluorescence, higher = more signal; also: test concentration not given here
[9] = basal MM1S mitochondrial membrane potential changes, profiling panel, cell-based, JC-1 fluorescence, 24 h, 100 nL compound (AID 1170); conditions: higher = more signal; also: test concentration not given here
[10] = A549 lung cancer cell viability effects, profiling panel, resazurin fluorescence, 24 h, PK04 Diversity Set (AID 1171); conditions: higher = more signal, called active from +8 up or from −8 down; also: test concentration not given here
[11] = HepG2 liver cancer cell viability effects, profiling panel, resazurin fluorescence, 24 h, PK04 Diversity Set (AID 1172); conditions: higher = more signal; also: test concentration not given here
[12] = basal S. cerevisiae growth modulation, no modifier, primary screen, OD600, strain BY4716, 24 h, basal condition (AID 1173); conditions: OD600, 24 h, higher = more signal, called active from +8 up or from −8 down
[13] = MM1S myeloma cell viability, profiling panel, resazurin fluorescence, basal, 24 h, PK04 Diversity Set (AID 1174); conditions: higher = more signal, called active from +8 up or from −8 down;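 also: MM1S multiple myeloma cell line; test concentration not given here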
[14] = target: Dihydroorotate dehydrogenase (quinone), mitochondrial (Plasmodium falciparum (isolate 3D7)) (UniProt Q08210); assay: PfDHODH enzyme inhibitors, primary screen, biochemical, C-terminal His tag, absorbance 600 nm (AID 1175); conditions: DCIP absorbance 600 nm, higher = more signal, called active from +8 up or from −8 down;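 also: recombinant parasite enzyme with a five histidine tag at its C terminus; test concentration not given here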
[15] = P. aeruginosa biofilm formation inhibitors, primary screen, strain PAO1, LB-PBS medium, absorbance 600 nm (AID 1176); also: test concentration not given here; conditions: P. aeruginosa PAO1 growth/biofilm, A600, 12 h; higher = more signal
[16] = S. cerevisiae RM11-1a growth modifiers, primary screen, strain RM11-1a, OD600, basal, 24 h (AID 1177); conditions: OD600, 24 h, higher = more signal, called active from +8 up or from −8 down;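 also: cultures grown under basal conditions with no added stressor; test concentration not given here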
[17] = E. coli acrAB mutant growth effects, primary screen, E. coli filamentation inducers, strain DRC39, OD650, 24 h (AID 1178); conditions: higher = more signal, called active from +8 up or from −8 down;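 also: growth measured as culture turbidity by optical density at 650 nm; test concentration not given here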
[18] = E. coli acrAB mutant growth effects, primary screen, E. coli filamentation inducers, strain DRC39, OD650, 48 h (AID 1179);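 also: screen aims at cell division blockers that make cells filament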; conditions: E. coli DRC39 delta-acrAB growth, higher = more signal, called active from +8 up or from −8 down
[19] = RPMI8226 myeloma cell viability, profiling panel, resazurin fluorescence, basal, 24 h, PK04 Diversity Set (AID 1180); conditions: higher = more signal;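 also: RPMI8826 multiple myeloma cell line at 5000 cells per well; test concentration not given here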
[20] = target: E3 ubiquitin-protein ligase XIAP (Homo sapiens) (UniProt P98170); assay: XIAP binders, primary screen, biophysical, small-molecule microarray, fluorescence 635 nm (AID 1181); conditions: small-molecule microarray binding, higher = more signal;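 also: score merges 667 nm emission and signal to noise over triplicate slides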
Chain of E3 ubiquitin-protein ligase XIAP (Homo sapiens) (P98170 whole entry, looked up): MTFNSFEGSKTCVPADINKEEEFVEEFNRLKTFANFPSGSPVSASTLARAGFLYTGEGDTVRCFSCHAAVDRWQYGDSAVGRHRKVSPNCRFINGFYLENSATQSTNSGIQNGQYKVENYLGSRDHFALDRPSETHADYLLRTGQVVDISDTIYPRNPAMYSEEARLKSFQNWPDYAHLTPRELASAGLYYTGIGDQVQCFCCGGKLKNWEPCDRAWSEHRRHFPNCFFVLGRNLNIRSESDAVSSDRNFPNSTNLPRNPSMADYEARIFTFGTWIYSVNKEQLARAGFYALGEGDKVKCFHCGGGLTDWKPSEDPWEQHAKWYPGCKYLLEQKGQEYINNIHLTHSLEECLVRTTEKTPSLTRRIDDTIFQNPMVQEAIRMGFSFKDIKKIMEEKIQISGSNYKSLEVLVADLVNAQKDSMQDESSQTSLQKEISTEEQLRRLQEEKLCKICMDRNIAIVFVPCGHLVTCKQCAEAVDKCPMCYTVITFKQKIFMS

Chain of Dihydroorotate dehydrogenase (quinone), mitochondrial (Plasmodium falciparum (isolate 3D7)) (Q08210 whole entry, looked up): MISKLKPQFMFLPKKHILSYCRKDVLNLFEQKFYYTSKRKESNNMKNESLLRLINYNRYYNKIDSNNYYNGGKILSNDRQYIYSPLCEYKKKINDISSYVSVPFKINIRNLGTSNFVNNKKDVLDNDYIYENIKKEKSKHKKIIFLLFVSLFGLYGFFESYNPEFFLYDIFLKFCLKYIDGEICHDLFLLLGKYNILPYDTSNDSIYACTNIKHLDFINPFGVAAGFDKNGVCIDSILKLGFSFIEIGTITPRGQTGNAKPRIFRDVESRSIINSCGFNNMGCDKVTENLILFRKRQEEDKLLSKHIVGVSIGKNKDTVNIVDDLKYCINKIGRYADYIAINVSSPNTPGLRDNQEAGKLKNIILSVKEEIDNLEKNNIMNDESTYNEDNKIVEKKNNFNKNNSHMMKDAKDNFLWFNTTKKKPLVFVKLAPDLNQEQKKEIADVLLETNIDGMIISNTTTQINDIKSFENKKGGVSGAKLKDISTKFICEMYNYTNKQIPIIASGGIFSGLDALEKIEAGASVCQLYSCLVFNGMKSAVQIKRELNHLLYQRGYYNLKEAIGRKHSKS

| SMILES | z-score [1] | z-score [2] | z-score [3] | z-score [4] | z-score [5] | z-score [6] | z-score [7] | z-score [8] | z-score [9] | z-score [10] | z-score [11] | z-score [12] | z-score [13] | composite z-score [14] | z-score [15] | z-score [16] | z-score [17] | z-score [18] | z-score [19] | composite z-score [20] |
| --- | --- | --- | --- | --- | --- | --- | --- | --- | --- | --- | --- | --- | --- | --- | --- | --- | --- | --- | --- | --- |
| [N-]=[N+]=NCc1ccccc1[C@H]1OC(c2ccc(OCCCO)cc2)=N[C@@]1(Cc1ccccc1N=[N+]=[N-])C(=O)NCc1ccccc1 | -0.741 | 0.236 | -0.946 | -2.4 | -3.8 | 0.37 | -0.296 (inactive) | -1.02 | -1.38 | 0.0642 (inactive) | -0.494 | 0.745 (inactive) | -2.31 (inactive) | 0.545 (inactive) | 2.26 (inactive) | 1.95 (inactive) | 0.134 (inactive) | -0.321 (inactive) | -1.52 | -0.117 |
| CC(C)[Si](OCC[C@H]1O[C@]2(C(=O)N(Cc3ccccc3)c3ccccc32)[C@@H](C)[C@@H]1[Si](C)(C)O)(C(C)C)C(C)C | -0.287 | 1.13 | 0.35 | -0.64 | -1.31 | 0.444 | 0.578 (inactive) | -0.82 | -1.51 | -1.46 (inactive) | -0.563 | -0.113 (inactive) | 0.115 (inactive) | 0.766 (inactive) | -0.66 (inactive) | 1.11 (inactive) | -0.297 (inactive) | -0.837 (inactive) | 0.261 | -0.142 |
| C=CCOC(=O)[C@@H]1[C@H]2C(=O)O[C@H](c3ccccc3)[C@H](c3ccccc3)N2[C@H](c2ccc(OCCOC(=O)[C@H]3C[C@H]4C(=O)N[C@@H](CCCCNC(C)=O)C(=O)N4[C@H]3c3ccc(O)cc3)cc2)[C@@]12C(=O)Nc1ccc(I)cc12 | -0.778 | -0.796 | -0.931 | -0.989 | 0.572 | -0.422 | 0.725 (inactive) | -0.324 | -0.99 | 0.213 (inactive) | -0.0657 | 1.87 (inactive) | -0.967 (inactive) | 0.626 (inactive) | 2.56 (inactive) | 2.34 (inactive) | -0.0715 (inactive) | -0.649 (inactive) | -0.145 | -0.0566 |
| Cc1ccc(S[C@]2(C(=O)O)CC(=O)N(Cc3cc(C(F)(F)F)cc(C(F)(F)F)c3)[C@@H]2c2ccc(CO)cc2I)cc1 | 0.673 | 0.429 | 0.324 | -3 | -2.22 | -0.338 | -0.459 (inactive) | -0.325 | -1.36 | 0.288 (inactive) | -0.101 | -3.06 (inactive) | -2.57 (inactive) | 0.0643 (inactive) | -0.481 (inactive) | 0.555 (inactive) | 0.0907 (inactive) | -0.0983 (inactive) | -1.47 | -0.136 |
| COc1ccc([Si](C)(C)[C@H]2[C@H](CC(=O)N(CCO)Cc3ccccc3)O[C@@]3(C(=O)N(C)c4ccccc43)[C@@H]2C)cc1 | -0.836 | 0.899 | -1.12 | -1.84 | -3.42 | -0.433 | 0.505 (inactive) | -0.965 | -0.176 | 0.221 (inactive) | 0.514 | -1.42 (inactive) | -0.0262 (inactive) | -0.0113 (inactive) | 0.72 (inactive) | 0.11 (inactive) | 0.681 (inactive) | 0.455 (inactive) | 0.216 | 0.001 |
